# In PubChem BioAssay (NCI):
# The panel holds about 83,000 compounds, 20% with a hit somewhere; the sample as a whole holds those more often.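 The endpoint reported here, percent growth, reads 100 for growth as untreated, 0 for no net growth and -100 for all cells dead.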 The source made the active and inactive calls.
# Test system: MOLT-4 leukemia
# Assay: NCI-60 one-dose screen, 48 h (100 = growth as untreated, 0 = no growth, -100 = all killed)
# Conditions: 10 µM unless noted
# Method: Growth inhibition of the MOLT-4 human tumor cell line is measured as a screen for anti-cancer activity. Cells are grown in 96 well plates and exposed to the test compound for 48 hours. Compounds are tested at a single concentration, which is 10^-5 M for most compounds. The reported endpoint is percent growth (GI% or GIPRCNT), where numbers from 0 - 100% represent growth inhibition, and numbers from -100% - 0 represent cell death. For example, a value of 40 represents 60% growth inhibition. A value of 0 means no net growth occurred over the course of the experiment. A value of -40 indicates 40% of cells at the beginning of the experiment died by the end of the experiment. A value of -100 means all cells are dead at the end of the experiment.
# NCI-60 Human Tumor Cell Lines Screen was performed using the standard one-dose NCI protocol, which is described in more detail at https://dtp.cancer.gov/discovery_development/nci-60/default.htm.
# Compounds with GIPRCNT values below 10 were considered active. Activity score was based on GIPRCNT using the following formula: […]
# Score is 0 for GIPRCNT values of 100 or above, 50 for GIPRCNT values of 0, and 100 for GIPRCNT values of -100.
row,Compound,growth
1,COc1ccc2c(c1)c(-c1cc(-c3cn(C)c4ccc(OC)cc34)on1)cn2C,86.3% (inactive)
2,Cc1ccc(C(=O)c2ccc(CC(=O)N/N=C/c3ccc(O)cc3O)n2C)cc1,12.6% (inactive)
3,Cn1cc(-c2nn3cc(-c4ccccc4)nc3s2)c2ccccc21,65.3% (inactive)
4,COc1cc(-c2nc(SCCC(C)C)nc(N3CCOCC3)c2C#N)cc(OC)c1OC,89.2% (inactive)
5,CCCCCCCCn1ccc2cc(NC(=O)Cn3cc(CN4CCC(C)CC4)nn3)ccc21,3.1% (active)
6,COc1cc(-c2cc(-c3ccc(Nc4ncnc5cc(Cl)ccc45)cc3)nc(N3CCN(C)CC3)n2)cc(OC)c1OC,58.1% (inactive)
7,COCCCOc1cc(C[C@@H](C[C@H](N)[C@@H](O)C[C@H](C(=O)NCC(C)(C)C(N)=O)C(C)C)C(C)C)ccc1OC,103% (inactive)
8,Cc1ccc(/C=C(\C#N)C(=O)Nc2ncc(Cc3cc(Cl)ccc3Cl)s2)o1,40.7% (inactive)
9,O=C(CN1C(=O)NC2NC(=O)NC21)N/N=C/c1ccc(Cl)cc1Cl (stereo not given),105% (inactive)
10,COC(=O)c1nc(-c2ccccc2)oc1S(=O)(=O)N1CCC(C(N)=O)CC1,1.95% (active)
11,O=C(CCCCCCN1CC(=O)N2[C@@H](C3CCCCC3)c3[nH]c4ccccc4c3C[C@H]2C1=O)NO,10.3% (inactive)
12,COC(=O)/C=C1/SC(=Nc2cccc(Cl)c2)N(CCc2c[nH]c3ccc(O)cc23)C1=O,-8.3% (active)
13,CCC/C(=N\NC(N)=O)C(OC)OC,121% (inactive)
14,C(/C=C/c1ccccc1)=Nc1ccc(CCc2ccc(N=C/C=C/c3ccccc3)cc2)cc1,78.2% (inactive)
15,NC(=S)N/N=C/c1cn(-c2ccccc2)nc1-c1cc2ccccc2oc1=O,33.4% (inactive)
16,O=C1C(Cl)=C(NCCN2CCOCC2)C(=O)c2ncccc21,8.73% (active)
17,Nc1c(C(=O)O)cc(Cl)cc1[N+](=O)[O-],94.2% (inactive)
18,CS(=O)(=O)Nc1cc(-c2ccc3ncnc(Nc4ccc5c(cnn5Cc5cccnc5)c4)c3c2)cnc1Cl,24.7% (inactive)
19,C=CCOC(=O)C1=C(C)NC(=O)NC1c1c(Cl)n(C)c2ccccc12 (stereo not given),98.5% (inactive)
20,CCN(CC)CCNC(=O)c1ccc(-c2nc3ccc4[nH]ncc4c3c3c2CCCC3)cc1,50% (inactive)

row,Compound,growth
1,COc1ccc2cc(-c3cnc4nonc4n3)ccc2c1,6.87% (active)
2,O=C(Nc1cccc(NC(=O)C2CCCCC2)c1)c1ccccn1,91.3% (inactive)
3,O=C(CSc1nnc2sc(Nc3cccc(Cl)c3)nn12)c1ccc(F)cc1,71.3% (inactive)
4,CN1CCCc2cc(/C=C3/SC(=S)N(CCc4ccc(O)cc4)C3=O)ccc21,51% (inactive)
5,C[C@@H]1O[C@@H](O[C@@H]2C[C@H](c3ccc4c(c3O)C(=O)C3=C(C4=O)[C@@]4(O)C(=O)C[C@](C)(O)C[C@@]4(O)C=C3)O[C@H](C)[C@H]2O)C[C@H](O)[C@@H]1O,91.5% (inactive)
6,CC1COCC(C)N1C1=C(Cl)C(=O)c2ccccc2C1=O (stereo not given),9.7% (active)
7,COc1cc2cc(Oc3ccc(NC(=O)Nc4ccccc4)cc3)c(C)nc2cc1OCCN1CCCCC1,-22.2% (active)
8,C[C@H]1[C@H](C)CC[C@]2(C(=O)O)CC[C@]3(C)C(=CC[C@@H]4[C@@]5(C)C[C@@H](Cc6cn([C@@H]7O[C@H](CO)[C@@H](O)[C@H](O)[C@H]7O)nn6)[C@H](O)C(C)(C)[C@@H]5CC[C@]43C)[C@H]12,94.2% (inactive)
9,CCN(CC)CCCC(C)Nc1ccc2cc(OC)ccc2n1 (stereo not given),116% (inactive)
10,COc1ccc(Nc2ncc(C(N)=O)c(NCCCNC(=O)C3CCC3)n2)cc1,38.7% (inactive)
11,C=CCCC(=O)N1C=CC(=O)[C@H](O)[C@@H]1/C=C/c1ccccc1,36.5% [100 µM] (inactive)
12,COc1ccc(-c2cn(-c3ccc(Cl)cc3)c(SCC(=O)c3ccc([N+](=O)[O-])cc3)n2)cc1,83.5% (inactive)
13,C#Cc1cccc(Nc2nc3ccc([N+](=O)[O-])cc3nc2Nc2cccc(C#C)c2)c1,-47.5% (active)
14,O=C(CN1CCN(c2cc3c(cc2F)c(=O)c(C(=O)O)cn3C2CC2)CC1)N/N=C/c1ccncc1,101% (inactive)
15,CCC(CC)(N(CC(=O)O)CC(=O)O)C(CC)(CC)N(CC(=O)O)CC(=O)O,107% (inactive)
16,CC(CN)[C@@H]1CC[C@]2(CO)CC[C@]3(C)[C@H](CC[C@@H]4[C@@]5(C)CCC(N)C(C)(C)[C@@H]5CC[C@]43C)[C@@H]12 (stereo not given in full),-35.1% (active)
17,Cc1ccccc1OCC(O)COc1ccccc1C,131% (inactive)
18,Cc1ccccc1CNc1c2ccccc2nc2ccccc12,8.85% (active)
19,Cc1cscc(C)c1=S,81.2% (inactive)
20,C=CC(=O)NCCOc1cccc(Nc2cc(NCCCNC(=O)C3CCC3)c(Br)cn2)c1,-10.5% (active)
